High-throughput results: PubChem BioAssay, National Center for Advancing Translational Sciences (NCATS)
IL1B secr inh: inhibitors of inflammasome signaling (IL-1 beta secretion) | 360,000 tested, 4.7% active | THP-1 LPS/ATP IL-1B secretion, AlphaLISA, 16 h; hits give low values | activity change, % at 57.5 µM; in the data active means activity change below about -50%; inconclusive means mostly about -30% to -49%; further: on the % scale 0 is the no-effect control and ±100 the full control effect
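THP-1 cells pretreated 1 hr with compounds (up to 57.5 uM final), then stimulated with LPS (250 ng/mL final) plus ATP (1.25 mM final); secreted IL-1B measured by AlphaLISA after 16 hr, decreased signal indicating inhibition.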
SW480 rereplic: induces DNA re-replication in SW480 colon adenocarcinoma cells. SW480 DNA re-replication, Hoechst DNA content imaging, 48 h. Potency, µM (doses to about 46.1 µM), without a hit: at the highest dose re-replication activation, actives largely listed as activators. 340,000 tested, 1.8% active; further: potency means the concentration at half of the fitted maximal effect; % of control where 0% means no effect; nearly all actives have a fitted effect of over 55% in size
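First, 250 cells per well were seeded. Next, compound or vehicle (23 nL) was pinned in, plates sat 48 hr at 37 C. Finally Hoechst was added for 40 min before fluorescence scanning.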
MCF10A rereplic: inducers of DNA re-replication in MCF 10A breast cells; AID 624296; 350,000 tested, 2.9% active; Potency, µM (doses to about 46.1 µM), inactives show at the highest dose activity, positive = re-replication, hits mostly activators; MCF 10A DNA re-replication, Hoechst nuclear intensity, 48 h; further: potency means the concentration at half of the fitted maximal effect; % of control where 0% means no effect; nearly all actives have a fitted effect of over 50% in size
KB-V1 cytotox: kills drug-selected multidrug resistant KB-V1 cells. 400,000 tested, 3.4% active. KB-V1 MDR cells viability, CellTiter-Glo, 72 h. AID 1347076. Potency, µM (doses to about 46.1 µM), actives largely listed as cytotoxic; further: potency means the concentration at half of the fitted maximal effect; on the % scale 0 is the no-effect control and ±100 the full control effect; nearly all actives have a fitted effect of over 60% in size
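Following 72 h at 37 degrees C with compound, KB-V1 cell viability was read by CellTiter-Glo luminescence, medium being phenol-red-free DMEM plus 10% FBS; concentration-response parameters came from normalized, curve-fitted qHTS data.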
KB-3-1 cytotox: KB-3-1 parental cell cytotoxicity | KB-3-1 viability, CellTiter-Glo ATP luminescence, 72 h | AID 1347075 | Potency, µM (top dose mostly 46.1 µM), usual class: cytotoxic | 400,000 tested, 1.4% active; further: potency means the concentration at half of the fitted maximal effect; on the % scale 0 is the no-effect control and ±100 the full control effect; nearly all actives have a fitted effect of over 60% in size
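72 h, 37 °C compound treatment of KB-3-1 parental cells; CellTiter-Glo added, 10 min, luminescence read. Data corrected against DMSO-only plates and normalized before curve fitting.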
Numbers without * were called inactive; i = inactive; ? = inconclusive; . = not tested or not shown; [ ] = dose if it differs, or a comment. A selection: hits, their analogues and other compounds. The true share with any hit is near 9.9%. Unless noted, the call rests on the fitted dose curve; in most records, active means well fitted curve in the direction sought with a large enough effect; inconclusive means small, poorly fitted or top-dose-only effect, or another doubt; inactive means no such curve, though single readings can be large; an effect the other way counts as inactive or inconclusive.

SMILES	IL1B secr inh	SW480 rereplic	MCF10A rereplic	KB-V1 cytotox	KB-3-1 cytotox
O=C(NC1CCCC1)C(c1ccccc1)N(Cc1ccc2c(c1)OCO2)C(=O)Cc1cccs1 (stereo unspecified)	-24	26%	?	i	?
Cc1ccccc1C(O)c1ccncc1 (stereo unspecified)	8	-1%	-14%	i	i
CCOc1ccccc1-n1c(CN2CCN(C(=O)c3ccco3)CC2)nc2ccccc2c1=O	-103*	24%	3.7µM*	?	i
CN(Cc1ccccc1)S(=O)(=O)c1ccc(C(=O)Nc2nnc(C3CC3)o2)cc1	20	?	2%	?	?
Oc1oc(-c2ccccc2)nc1C=Nc1ccccc1	-55*	0%	-5%	i	i
C[C@@H]1CN([C@H](C)CO)C(=O)CCCn2cc(nn2)CO[C@H]1CN(C)C(=O)Nc1cccc(Oc2ccccn2)c1	13	.	.	?	i
Cc1ccccc1Nc1c(-c2ccc(Cl)s2)nc2cccc(C)n12	.	.	.	i	i
N=c1c(C(=O)NCC2CCCO2)cc2c(=O)n3ccccc3nc2n1Cc1ccc(Cl)cc1 (stereo unspecified)	-12	0.58µM*	?	i	?
CC1CC(C)CN(C(=O)CSc2ncnc3sccc23)C1 (stereo unspecified)	-15	-5%	12%	21µM*	i
Cc1ccc(C)c(N=Nc2nc3ccccc3n2C)c1	-80*	?	?	15µM*	i
CCOC(=O)c1c(C)nc2c(C)cccn12	-8	-1%	-4%	i	i
O=C(NCC1COc2ccccc2O1)c1ccccc1 (stereo unspecified)	-10	-2%	0%	?	i
COc1ccccc1N1CCN(S(=O)(=O)c2ccc(F)cc2)CC1	-20	0%	0%	13µM*	i
O=C(CSc1nnc2ccc3ccccc3n12)c1ccc(F)cc1	.	.	.	i	i
CNc1ccccc1C(C)(C)c1cc(-c2cccc([N+](=O)[O-])c2)no1	-8	?	?	i	i
Cc1nn(C)cc1S(=O)(=O)Nc1cccc(Cl)c1	15	-1%	0%	?	i
CCOCCCNC(=O)CN1C(=O)/C(=C/c2ccccc2C)Sc2ccccc21	4	?	-2%	i	?
CCOC(=O)N=Nc1c2ccccc2c2nc3no[nH]c3nc12	-103*	?	?	2.9µM*	1.5µM*
COC(=O)C1=C(C)NC(C)=C(C(=O)OC)C1c1ccc(OC(=O)c2oc3ccccc3c2C)c(OC)c1	0	0.52µM*	11%	i	i
CCN(CC)CCNC1=NCCn2c1cc1cc(OC)ccc12	-76*	?	?	i	i
CCc1nn2c(=O)c(S(=O)(=O)Nc3ccc(C)cc3C)c(C)nc2s1	.	.	.	?	i
O=C(C1CCN(Cc2cc(Cl)ccc2O)CC1)N1CCN(Cc2ccccc2)CC1	-6	11%	13%	10µM*	?
CCCNC(=O)c1cc(C2CCCCN2C(=O)CCCc2ccccc2)on1 (stereo unspecified)	26	.	.	i	i
COc1cccc(C=NNC(=S)NN=Cc2cccc(OC)c2OC)c1OC	20	-4%	18µM*	?	i
COc1ccc(Cl)cc1C(=O)Nc1ccc(NC(=O)C(C)C)cc1	-60*	4%	?	i	i
SMILES	IL1B secr inh	SW480 rereplic	MCF10A rereplic	KB-V1 cytotox	KB-3-1 cytotox
Cc1ccc(S(=O)(=O)N/N=C\c2cc3c(cc2Br)OCO3)cc1	16	?	4.6µM*	i	i
COc1ccc(OC)c(CNC(=O)CCc2c(C)nc3c(c2C)c(=O)n(C)c(=O)n3C)c1	.	.	.	i	i
COc1ccc(-c2cc(-c3ccc(C)cc3)n[nH]2)c(O)c1	6	?	26%	i	i
CCOC(=O)C1(C)Oc2cccnc2NC1=O (stereo unspecified)	-70*	-9%	-1%	i	i
O=C(CCCl)Nc1nnc(SCC(=O)NC2CCCC2)s1	-88*	8.2µM*	18µM*	i	i
Nc1nc(-c2ccccn2)nc(N)c1Cc1ccc(Cl)cc1Cl	-15	10µM*	?	?	?
C/C(=N\Nc1cc(Cl)nc(C)n1)c1ccccc1	-16	-3%	6%	i	?
COc1ccc(/C=C/C(=O)C23CC4CC(CC(C4)C2)C3)cc1CN1CCOCC1	-189*	?	?	?	i
